From the OligoGym collection

molecular target: ERICH1; assay: pooled miR-30 sensor sort-seq; sequence = guide strand; conditions: shRNA
Further: reference of the scale not given here.

Sequence | sensor-assay potency score (higher = more potent)
TTCTTTGATTTATGCTTCCTAA | -1.05
TATACATTTAACTTAACAGAAT | -1.58
TTATTTTTGCTTATTGTGGTGC | 0.19
TTTTTTGTTAAAGAGGAGCTGT | 0.195
TATTGTGGTGCCATCTGTGTGC | 0.019
AATTGTATCATCTTCCTCGCTG | 0.524
TTTCATTGGTAATTGTATCATC | -0.447
TTTATTTTTGCTTATTGTGGTG | -0.386

molecular target: ERMAP; assay: as above; conditions: shRNA

Sequence | sensor-assay potency score (higher = more potent)
TAGTAAAGAAGAGTTCACCTTG | 0.291
TAGTTCTGAACAAATGACTAGA | -0.0154
TCAGACATCGGTAAGACCCTTG | 0.421
TATTGCAGTACAATGGTCTTGT | 0.896
TTGTAGAAAGAGATGACTCCTG | 0.279
TCTCTCACTAGCACCGTCCTCC | 0.0369
TTTGCTCTTCTTTGCTTCCAGA | -0.875
TTCAACTTCAGTTCACTCCGGA | 0.912
TTTCTTGACAGCTTTATGGAGT | 0.273
TTTACTCAGATTTCCAACTTGG | 0.208
TTTTGCTCTTCTTTGCTTCCAG | 0.153
TTACACATCTTTGGTCCTCAGA | -0.674

molecular target: ESPNL; assay: as above; conditions: shRNA

Sequence | sensor-assay potency score (higher = more potent)
TACATCTTCTTGAGTGTCCGTC | 0.148
TGCCACAACAGAACAGTCCCGC | 0.291
TGAGTCTGTGAGTACCTCCAGG | -0.966
TCGGTGAATGTGACCAGCCAGA | -1.22
TTTTACATCTTCTTGAGTGTCC | 0.799
TTATTTAGCAAACACATGTTCA | -0.54
TCCTCTTCTTCCATCCTCCAGG | -1.74
TTACATCTTCTTGAGTGTCCGT | 0.428
TTCAGCAGCAGGGACAGGCTGC | -0.751
TTTATTTAGCAAACACATGTTC | -0.167
TGCACCAAGAACTTGACGCAGT | -1.02
TAGCAAACACATGTTCAGCTTC | 0.322

molecular target: ESR2; assay: as above; conditions: shRNA

Sequence | sensor-assay potency score (higher = more potent)
TACAGATGTGATAACTGGCGAT | -0.498
TTGAGCGCCACATCAGCCCCAT | -0.177
TAATTCATCACAGCAGGGCTAT | -0.611
AAATATAATCATTATGTCCTTG | -0.156
ATCATGTGTACCAACTCCTTGT | -0.273
TTTAACTCTCGAAACCTTGAAG | -0.511
TAATCGCTGCAGACAGCGCAGA | -1.17
TAAAAAAGGCCTTACATCCTTC | -0.442
